Calls of active or inactive are those of the source. How the source made its calls: active means hit-call score of the fitted dose curve at least 0.9, where 1 is the maximum; inactive means score below 0.9.

Settings in all cases: mRNA level, 48 h; actives raise or lower the signal
Read-out in assay [1]: JUN Transcription Factor, JUN (gene 3725)
The experiment in a line: LTEA_HepaRG_JUN: Life Technologies and Expression Analysis (LTEA) Assay for JUN Transcription Factor using HepaRG (AID 2283513). A digest of the protocol:
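Differentiated HepaRG cells were exposed to chemicals for 48 h in serum-free induction medium, 8 concentrations from 100 uM in half-log steps, 0.5% DMSO vehicle, in duplicate. JUN mRNA was quantified by TaqMan qRT-PCR, normalized to ACTB, GAPDH, POLR2A.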

Read-out in assay [2]: Lipase C (LIPC), LIPC (gene 3990)
The experiment in a line: LTEA_HepaRG_LIPC: Life Technologies and Expression Analysis (LTEA) Assay for Lipase C (LIPC) using HepaRG (AID 2283514). A digest of the protocol: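 Differentiated human HepaRG cells in serum-free induction medium were exposed in duplicate for 48 h to eight concentrations (top 100 uM, half-log steps, 0.5% DMSO). LIPC mRNA was quantified by TaqMan qRT-PCR, normalized to ACTB, GAPDH and POLR2A, with bidirectional fitting versus DMSO.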

Read-out in assay [3]: Lipoprotein lipase (LPL), LPL (gene 4023)
The assay is described as follows: LTEA_HepaRG_LPL: Life Technologies and Expression Analysis (LTEA) Assay for Lipoprotein lipase (LPL) using HepaRG (AID 2283515). An outline of the steps:
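Differentiated human HepaRG cells in serum-free induction medium were exposed in duplicate for 48 h to eight half-log concentrations (top 100 uM) in 0.5% DMSO. LPL mRNA was quantified by TaqMan qRT-PCR, normalized to ACTB, GAPDH and POLR2A.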

Read-out in assay [4]: MicroRNA 122 (MIR122), gene 406906
The experiment in a line: LTEA_HepaRG_MIR122: Life Technologies and Expression Analysis (LTEA) Assay for MicroRNA 122 (MIR122) using HepaRG (AID 2283516). Further: the transcript read is the microRNA miR-122. A digest of the protocol: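 Differentiated human HepaRG cells were exposed 48 h in serum-free induction medium to eight half-log concentrations (top 100 uM, 0.5% DMSO). Transcript level was measured by TaqMan qRT-PCR, normalized to ACTB, GAPDH and POLR2A, and fitted bidirectionally versus DMSO.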

Read-out in assay [5]: matrix metalloproteinase-10 (MMP10), MMP10 (gene 4319)
The experiment in a line: LTEA_HepaRG_MMP10: Life Technologies and Expression Analysis (LTEA) Assay for matrix metalloproteinase-10 (MMP10) using HepaRG (AID 2283517). An outline of the steps:
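HepaRG, collagen I, ~100,000 cells/well; serum-free induction medium; 48 h exposure, duplicate, 8-pt half-log to 100 uM, 0.5% DMSO. Readout: TaqMan qRT-PCR, normalized to ACTB/GAPDH/POLR2A; bidirectional fit vs DMSO.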

Read-out in the next assay: MYC, MYC (gene 4609)
The assay is described as follows: LTEA_HepaRG_MYC: Life Technologies and Expression Analysis (LTEA) Assay for MYC using HepaRG (AID 2283518). A digest of the protocol: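 Expression changes were scored by TaqMan qRT-PCR with ACTB, GAPDH and POLR2A normalization. Cultures in serum-free induction medium received duplicate 8-point concentration series, highest 100 uM, for 48 h; DMSO (0.5%) served as baseline.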

Read-out in assay [6]: matrix metalloproteinase-3 (MMP3), MMP3 (gene 4314)
The experiment in a line: LTEA_HepaRG_MMP3: Life Technologies and Expression Analysis (LTEA) Assay for matrix metalloproteinase-3 (MMP3) using HepaRG (AID 2283519). An outline of the steps:
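Differentiated human HepaRG cells, plated 48 h on collagen I, were exposed in duplicate for 48 h in serum-free induction medium to eight half-log concentrations up to 100 uM in 0.5% DMSO. MMP3 mRNA was quantified by TaqMan qRT-PCR, normalised to ACTB, GAPDH and POLR2A.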

Read-out in assay [7]: Paternally Expressed 10 (PEG10), PEG10 (gene 23089)
The experiment in a line: LTEA_HepaRG_PEG10: Life Technologies and Expression Analysis (LTEA) Assay for Paternally Expressed 10 (PEG10) using HepaRG (AID 2283520). A digest of the protocol:
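Differentiated HepaRG cells, plated 48 h then switched to serum-free induction medium, were exposed in duplicate for 48 h to eight half-log concentrations topping at 100 uM in 0.5% DMSO. PEG10 mRNA was quantified by TaqMan qRT-PCR, normalised to ACTB, GAPDH and POLR2A.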

Read-out in assay [8]: Protein phosphatase 2A (PPP2R4), PTPA (gene 5524)
The assay is described as follows: LTEA_HepaRG_PPP2R4: Life Technologies and Expression Analysis (LTEA) Assay for Protein phosphatase 2A (PPP2R4) using HepaRG (AID 2283522). An outline of the steps: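 Differentiated HepaRG cells in serum-free induction medium were exposed in duplicate for 48 h to eight concentrations, top 100 uM with half-log dilutions, in 0.5% DMSO. PPP2R4 mRNA was quantified by TaqMan qRT-PCR, normalized to ACTB, GAPDH and POLR2A.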

Read-out in assay [9]: Phosphatase and tensin (PTEN), PTEN (gene 5728)
The assay is described as follows: LTEA_HepaRG_PTEN: Life Technologies and Expression Analysis (LTEA) Assay for Phosphatase and tensin (PTEN) using HepaRG (AID 2283523). A digest of the protocol:
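Differentiated human HepaRG cells, plated 48 h then switched to serum-free induction medium, were exposed in duplicate for 48 h to eight half-log concentrations up to 100 uM in 0.5% DMSO. PTEN mRNA measured by TaqMan qRT-PCR, normalized to ACTB/GAPDH/POLR2A, bidirectional fit versus DMSO.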

Read-out in assay [10]: solute carrier (SLC22A1), SLC22A1 (gene 6580)
The experiment in a line: LTEA_HepaRG_SLC22A1: Life Technologies and Expression Analysis (LTEA) Assay for solute carrier (SLC22A1) using HepaRG (AID 2283524). A digest of the protocol:
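Human HepaRG cells were plated 48 h, switched to serum-free induction medium, then exposed in duplicate for 48 h to 8-point half-log series from 100 uM in 0.5% DMSO. SLC22A1 mRNA measured by qRT-PCR, normalized to ACTB/GAPDH/POLR2A, fitted bidirectionally versus DMSO.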

Read-out in assay [11]: Pyruvate Dehydrogenase Kinase 4 (PDK4), PDK4 (gene 5166)
The assay is described as follows: LTEA_HepaRG_PDK4: Life Technologies and Expression Analysis (LTEA) Assay for Pyruvate Dehydrogenase Kinase 4 (PDK4) using HepaRG (AID 2283525). A digest of the protocol:
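Differentiated human HepaRG cells, pre-cultured 48 h, were exposed in duplicate for 48 h in serum-free induction medium to eight half-log concentrations up to 100 uM in 0.5% DMSO. PDK4 mRNA was quantified by qRT-PCR, normalized to ACTB, GAPDH and POLR2A, bidirectional fitting versus DMSO.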

Read-out in assay [12]: NAD(P)H dehydrogenase [quinone] 1 (NQO1), NQO1 (gene 1728)
The experiment in a line: LTEA_HepaRG_NQO1: Life Technologies and Expression Analysis (LTEA) Assay for NAD(P)H dehydrogenase [quinone] 1 (NQO1) using HepaRG (AID 2283526). A digest of the protocol: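 Differentiated HepaRG cells, plated 48 h and then switched to serum-free induction medium, were exposed in duplicate for 48 h to 8-point half-log concentrations up to 100 uM in 0.5% DMSO. mRNA measured by qRT-PCR, normalized to ACTB, GAPDH, POLR2A; bidirectional fit versus DMSO.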

Read-out in assay [13]: Nuclear factor erythroid 2-related factor 2 (Homo sapiens) (UniProt Q16236)
The experiment in a line: LTEA_HepaRG_NFE2L2: Life Technologies and Expression Analysis (LTEA) Assay for Nuclear factor erythroid 2-related factor 2 (NFE2L2) Transcription Factor using HepaRG (AID 2283527).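 On outcome: TaqMan qRT-PCR transcript level normalised to ACTB GAPDH and POLR2A housekeeping genes.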 A digest of the protocol:
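Differentiated human HepaRG cells in serum-free induction medium were exposed for 48 h to eight concentrations (top 100 uM, half-log dilutions, 0.5% DMSO), in duplicate. NFE2L2 mRNA was quantified by TaqMan qRT-PCR, normalized to ACTB, GAPDH and POLR2A, with bidirectional fitting versus DMSO.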

Read-out in assay [14]: succinate dehydrogenase complex iron sulfur subunit B (SDHB), SDHB (gene 6390)
The experiment in a line: LTEA_HepaRG_SDHB: Life Technologies and Expression Analysis (LTEA) Assay for succinate dehydrogenase complex iron sulfur subunit B (SDHB) using HepaRG (AID 2283528). An outline of the steps:
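A human HepaRG culture in serum-free induction medium received test chemicals for 48 h over an eight-point range capped at 100 uM. SDHB expression change was quantified by qRT-PCR.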

Read-out in assay [15]: Signal transducer and activator of transcription 3 (Homo sapiens) (UniProt P40763)
The assay is described as follows: LTEA_HepaRG_STAT3: Life Technologies and Expression Analysis (LTEA) Assay for Signal transducer and activator of transcription (STAT3) using HepaRG (AID 2283529). An outline of the steps:
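Differentiated human HepaRG cells in serum-free induction medium were exposed in duplicate for 48 h to eight half-log concentrations up to 100 uM in 0.5% DMSO. STAT3 mRNA was quantified by TaqMan qRT-PCR, normalized to ACTB, GAPDH and POLR2A, and fitted bidirectionally against DMSO.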

Read-out in assay [16]: solute carrier (SLCO1B1), SLCO1B1 (gene 10599)
The experiment in a line: LTEA_HepaRG_SLCO1B1: Life Technologies and Expression Analysis (LTEA) Assay for solute carrier (SLCO1B1) using HepaRG (AID 2283530). A digest of the protocol:
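Human HepaRG cultures treated for 48 h with an eight-concentration half-log series topping at 100 uM; SLCO1B1 measured by qRT-PCR and fitted bidirectionally relative to DMSO.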

Read-out in assay [17]: sulfotransferase 2A1 (SULT2A1), SULT2A1 (gene 6822)
The experiment in a line: LTEA_HepaRG_SULT2A1: Life Technologies and Expression Analysis (LTEA) Assay for sulfotransferase 2A1 (SULT2A1) using HepaRG (AID 2283531). A digest of the protocol:
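Gene-expression endpoint in a human liver cell line: SULT2A1 mRNA change after 48 h chemical treatment, curves fitted in both directions relative to 0.5% DMSO vehicle. Concentrations spanned eight half-log steps from 100 uM.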

Read-out in assay [18]: Transforming Growth Factor (TGFA), TGFA (gene 7039)
The experiment in a line: LTEA_HepaRG_TGFA: Life Technologies and Expression Analysis (LTEA) Assay for Transforming Growth Factor (TGFA) using HepaRG (AID 2283532). A digest of the protocol: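 Differentiated human HepaRG cells, plated 48 h then switched to serum-free induction medium, were exposed in duplicate for 48 h to 8-point half-log series from 100 uM in 0.5% DMSO. TGFA mRNA measured by qRT-PCR, normalized to ACTB/GAPDH/POLR2A, bidirectional fit versus DMSO.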

Read-out in assay [19]: Nuclear factor NF-kappa-B p105 subunit (Homo sapiens) (UniProt P19838)
The assay is described as follows: LTEA_HepaRG_NFKB1: Life Technologies and Expression Analysis (LTEA) Assay for Nuclear Factor Kappa B Subunit 1 (NFKB1) using HepaRG (AID 2283521).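 On outcome: TaqMan qRT-PCR transcript normalised to ACTB GAPDH and POLR2A housekeeping genes.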 A digest of the protocol: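 Human HepaRG cells receive eight half-log concentrations, highest 100 uM, for 48 h. NFKB1 expression is then quantified by qRT-PCR and analysed for up- or down-regulation relative to 0.5% DMSO vehicle.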

Sequence of Signal transducer and activator of transcription 3 (Homo sapiens) (P40763 whole entry, looked up): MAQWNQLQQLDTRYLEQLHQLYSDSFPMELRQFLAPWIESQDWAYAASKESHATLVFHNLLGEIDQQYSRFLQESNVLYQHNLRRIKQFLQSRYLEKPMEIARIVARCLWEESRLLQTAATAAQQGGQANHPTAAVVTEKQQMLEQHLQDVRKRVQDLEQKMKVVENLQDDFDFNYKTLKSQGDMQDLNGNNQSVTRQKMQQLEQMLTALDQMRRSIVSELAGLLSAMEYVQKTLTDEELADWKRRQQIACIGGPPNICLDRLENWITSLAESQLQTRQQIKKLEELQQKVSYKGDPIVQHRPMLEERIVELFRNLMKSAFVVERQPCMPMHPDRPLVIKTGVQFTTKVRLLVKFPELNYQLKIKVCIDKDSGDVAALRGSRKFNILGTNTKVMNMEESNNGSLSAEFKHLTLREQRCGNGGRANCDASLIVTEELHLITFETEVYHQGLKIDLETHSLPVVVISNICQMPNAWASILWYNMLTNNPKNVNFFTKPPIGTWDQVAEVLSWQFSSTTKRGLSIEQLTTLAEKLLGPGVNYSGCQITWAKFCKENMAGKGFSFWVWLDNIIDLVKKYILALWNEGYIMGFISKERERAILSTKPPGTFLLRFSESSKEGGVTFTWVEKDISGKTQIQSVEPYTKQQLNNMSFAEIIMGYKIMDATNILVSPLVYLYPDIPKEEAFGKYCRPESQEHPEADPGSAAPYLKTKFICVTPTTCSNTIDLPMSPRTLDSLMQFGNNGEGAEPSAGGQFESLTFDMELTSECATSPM
Sequence of Nuclear factor erythroid 2-related factor 2 (Homo sapiens) (Q16236 whole entry, looked up): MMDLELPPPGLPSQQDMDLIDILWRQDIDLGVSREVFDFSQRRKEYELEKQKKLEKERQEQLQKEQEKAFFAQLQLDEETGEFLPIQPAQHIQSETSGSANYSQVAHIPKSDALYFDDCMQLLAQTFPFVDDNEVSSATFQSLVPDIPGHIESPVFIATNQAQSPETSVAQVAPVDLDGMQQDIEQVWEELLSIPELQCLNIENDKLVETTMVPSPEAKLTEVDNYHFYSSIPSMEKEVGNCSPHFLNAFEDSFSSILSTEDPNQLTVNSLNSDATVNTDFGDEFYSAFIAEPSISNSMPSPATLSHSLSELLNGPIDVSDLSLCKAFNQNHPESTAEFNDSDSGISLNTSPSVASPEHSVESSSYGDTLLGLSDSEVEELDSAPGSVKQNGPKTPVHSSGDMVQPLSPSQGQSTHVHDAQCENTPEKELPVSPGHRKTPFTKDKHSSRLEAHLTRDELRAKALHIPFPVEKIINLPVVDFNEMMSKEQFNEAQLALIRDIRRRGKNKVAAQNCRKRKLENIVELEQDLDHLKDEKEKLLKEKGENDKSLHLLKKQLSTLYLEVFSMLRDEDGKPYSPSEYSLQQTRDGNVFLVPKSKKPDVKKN
Sequence of Nuclear factor NF-kappa-B p105 subunit (Homo sapiens) (P19838 whole entry, looked up): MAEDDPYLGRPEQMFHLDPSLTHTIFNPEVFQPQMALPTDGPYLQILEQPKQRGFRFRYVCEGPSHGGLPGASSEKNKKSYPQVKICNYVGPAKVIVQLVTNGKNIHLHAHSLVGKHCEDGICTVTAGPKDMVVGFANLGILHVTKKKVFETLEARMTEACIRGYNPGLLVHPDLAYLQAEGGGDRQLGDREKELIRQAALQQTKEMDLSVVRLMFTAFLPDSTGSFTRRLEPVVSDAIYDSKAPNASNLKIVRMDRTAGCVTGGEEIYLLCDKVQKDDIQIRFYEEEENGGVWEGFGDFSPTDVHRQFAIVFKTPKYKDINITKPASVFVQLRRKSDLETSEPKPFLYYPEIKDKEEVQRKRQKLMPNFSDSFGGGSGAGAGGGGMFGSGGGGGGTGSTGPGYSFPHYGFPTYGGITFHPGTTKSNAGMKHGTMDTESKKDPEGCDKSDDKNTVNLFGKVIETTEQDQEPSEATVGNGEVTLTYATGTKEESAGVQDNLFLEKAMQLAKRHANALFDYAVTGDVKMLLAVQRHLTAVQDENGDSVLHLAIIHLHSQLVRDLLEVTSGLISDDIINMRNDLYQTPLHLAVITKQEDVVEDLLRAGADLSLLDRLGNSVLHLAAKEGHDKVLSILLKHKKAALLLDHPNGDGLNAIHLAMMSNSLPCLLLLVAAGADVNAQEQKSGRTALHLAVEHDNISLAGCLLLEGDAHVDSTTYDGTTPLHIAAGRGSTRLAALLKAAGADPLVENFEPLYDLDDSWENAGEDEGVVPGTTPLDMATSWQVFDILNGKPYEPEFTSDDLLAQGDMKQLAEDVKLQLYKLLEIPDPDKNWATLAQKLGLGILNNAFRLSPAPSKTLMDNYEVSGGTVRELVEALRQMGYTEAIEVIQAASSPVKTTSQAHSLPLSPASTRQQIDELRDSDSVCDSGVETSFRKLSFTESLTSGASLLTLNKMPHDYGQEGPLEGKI

A word on the AC50: it is the concentration at which the activity in the assay is half-maximal. In the case of `Cc1[nH]cnc1C[C@H]1CCc2c(C)c3ccccc3n2C1=O`, the AC50 in assay [1] was 44.5 µM (active); in assay [2] it was 27.7 µM (active); in assay [3], 79 µM (active); in assay [4], 14.1 µM (active); in assay [5] it was 70.1 µM (active); in the assay with MYC, MYC (gene 4609) it was 31.4 µM (active). Also, the concentration at half-maximal activity (AC50) was 77.3 µM (active) in assay [6]; 20.8 µM (active) in assay [7]; 73.1 µM (active) in assay [8]; 79.3 µM (active) in assay [9]; 29 µM (active) in assay [10]; 68.3 µM (active) in [11]. In addition, the AC50 is 44.5 µM (active) in assay [13], 81.5 µM (active) in [14], 21.5 µM (active) in assay [16] and 63.6 µM (active) in assay [17]. The compound was called inactive in [12], in assay [15] and in assay [18].
Turning to `O=C(O)c1cccc(N(Cc2cccnc2)c2ccc(OC(F)F)c(OC(F)F)c2)c1`, the outcome in assay [1] was “inactive”; in [2], “inactive”; in assay [3] it was “inactive”; in [4], “inactive”; with MYC, MYC (gene 4609) it was “inactive”; in [8], “inactive”. In addition, the outcome in assay [9], in assay [10], in [12], in [13], in assay [14] and in [16] was inactive. Also, the result in [18] was inactive. Moreover, the AC50 in assay [5] was 91.7 µM (active); in assay [6], 80.4 µM (active); in assay [7] it was 50 µM (active); in assay [19], 0.576 µM (active); in assay [11], 50 µM (active).
Consider `Cc1c(-c2cccnc2)c2ccccc2n1CCCCC(=O)O`, for which the outcome in [1] was “inactive”; in [2], “inactive”; in [3], “inactive”; in assay [4] it was “inactive”; in [5], “inactive”; with MYC, MYC (gene 4609), “inactive”. For the same compound, the outcome in [6], in [7], in [19], in [8], in [9] and in [12] was inactive. In addition, the outcome in assay [13], in [14], in assay [15], in assay [16], in assay [17] and in assay [18] was inactive. The AC50 in assay [11] was 27.6 µM (active).
With `Oc1ccc2c(c1)-c1ccccc1C2`, the compound was called inactive in [1], in assay [2], in assay [4], in [5], in [6] and in assay [7]. The call in assay [8], in assay [9], in assay [10], in [12], in assay [14] and in assay [15] was inactive. The compound was called inactive in assay [16], in assay [17] and in assay [18]. Moreover, the AC50 in assay [3] is 25.2 µM (active); with MYC, MYC (gene 4609), 33.3 µM (active); in [11] it was 25.2 µM (active); in assay [13], 21.4 µM (active).

These data come from PubChem BioAssay (EPA / NIEHS).
